Screens as filed in PubChem BioAssay.
A selection: hits, their analogues and other compounds. The true share with any hit is near 4.4%.
D1 antag = blocks dopamine activation of the human D1 receptor; 360,000 tested, 3.2% active; activity change, negative = inhibition, % at 10 µM; AID 504652; HEK293 TREx D1 cells, calcium flux, dopamine EC80; hits give low values; in the data active = activity change below about -30%
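Using tetracycline-induced force-coupled D1 Hek293 cells and a calcium dye, signals were followed for 180 s after compound, then for 180 s after EC80 dopamine, to detect inhibitors.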
D1 agonist = agonists of human D1 dopamine receptor; activation, % at 2 µM; HEK293 T-REx D1 cells, calcium flux, agonist mode; AID 504660; P21728; 360,000 tested, 1% active
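Inducible HEK293 T-REx D1 cells, force-coupled to calcium signalling, were plated at 4000 cells/well with tetracycline and held overnight at 30 C. After no-wash calcium dye loading, compound-evoked calcium rise over 180 s flagged agonists.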
TRHR enhancer = allosteric enhancers of human TRH receptor. P34981. TRHR cells, fluo-8 calcium fluorescence, EC20 TRH enhancement. enhancement, % at 2 µM. 360,000 tested, 0.66% active; in the data active = enhancement above about 30%
Target sequence (P34981 whole entry, looked up): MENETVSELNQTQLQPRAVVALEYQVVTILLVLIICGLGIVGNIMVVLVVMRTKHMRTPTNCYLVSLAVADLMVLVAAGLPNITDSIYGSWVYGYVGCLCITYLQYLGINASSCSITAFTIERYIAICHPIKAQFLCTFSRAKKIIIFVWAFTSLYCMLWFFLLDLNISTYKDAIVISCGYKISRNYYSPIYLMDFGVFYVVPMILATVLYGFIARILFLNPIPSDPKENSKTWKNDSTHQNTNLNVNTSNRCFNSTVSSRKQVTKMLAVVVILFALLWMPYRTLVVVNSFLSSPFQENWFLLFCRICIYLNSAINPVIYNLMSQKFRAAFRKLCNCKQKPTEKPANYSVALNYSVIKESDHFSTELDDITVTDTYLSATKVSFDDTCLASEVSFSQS
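TRHR-expressing cells loaded with fluo-8 calcium dye were read kinetically (ex 480/em 530) during compound addition, then stimulated with an EC20 of TRH (10 nM final). Enhancement of the Gq-mediated intracellular calcium response was scored.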
TRHR agonist = TRH receptor (human) agonism; P34981; AID 493084; 360,000 tested, 0.18% active; activation, % at 2 µM; TRHR cells, calcium flux fluo-8, FDSS agonist mode
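Agonist-mode FDSS calcium read (Ex 480/Em 530, 1 s cycles) in 1536-well TRHR cells with fluo-8 dye, after 10-cycle baseline and 23 nL compound addition; TRH at EC20 (10 nM final) added afterwards for the enhancer phase.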
USP1-UAF1 inh = USP1/UAF1 (human) deubiquitinase inhibition; O94782; Potency, µM (highest dose often 57.1 µM), most hits filed as inhibitors; recombinant USP1/UAF1, Ub-Rhodamine cleavage fluorescence; 390,000 tested, 0.23% active; AID 743255; active = well fitted inhibition curve with a large enough effect; inconclusive = small, poorly fitted or top-dose-only effect; inactive = no such curve, though single readings can be large or run the other way; note: nearly all actives have a fitted effect of over 60% in size
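High-throughput fluorogenic screen: 1nM USP1/UAF1 complex, Ub-Rho substrate 150nM final, 50mM HEPES pH 7.8 with 0.5mM EDTA, 0.1 mg/ml BSA, 1mM TCEP and 0.01% Tween-20.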
D1 potentiator = human D1 dopamine receptor positive modulation; P21728; HEK293 TREx D1 cells, calcium flux, dopamine EC20 potentiation; potentiation, % at 10 µM; 360,000 tested, 0.036% active; AID 504651; in the data active = potentiation above about 30%
Numbers stand for hits; - = inactive; ? = inconclusive; . = no result shown. Cut-off read from the data, not from the text of the source, unless noted: active = activation above about 30%; inactive = the rest.

SMILES	D1 antag	D1 agonist	TRHR enhancer	TRHR agonist	USP1-UAF1 inh	D1 potentiator
CCc1ccc(NCc2cc3ccc(OC)cc3n(CC(=O)Nc3ccccc3OC)c2=O)cc1	-	-	-	-	-	-
COC1=C(OC)C(=O)C(CCCCCCCCCCO)=C(C)C1=O	-40.6	-	-	-	.	-
Cc1ccc(C2=NN(C(=O)CCCC(=O)O)C(c3ccco3)C2)cc1 (configuration not stated)	-	74	-	-	-	-
COc1ccc(CN2CCN(CC(=O)Nc3ccccc3C(=O)NC3CC3)CC2)cc1F	-	-	-	-	-	-
CCOc1ccc2oc(C(=O)Nc3ccc(N4CCOCC4)cc3)c(C)c2c1	-	-	-	-	-	-
CCc1cccc(NC(=O)Cn2c(-c3ccc(F)cc3)cc(C(C)=O)c2C)c1	-	-	-	-	-	-
CCC(C)NC(=O)CN1C(=O)c2cccnc2Oc2ccc(C)cc21 (configuration not stated)	-	-	-	-	-	-
COC(=O)c1ccccc1NC(=O)CSc1nc2nc(C)cc(C)n2n1	-	-	-	-	-	-
CCO[C@H]1OC(C(=O)N2CCN(Cc3ccc4c(c3)OCO4)CC2)=C[C@@H](C2CCCCC2)[C@@H]1CCCO	-	-	37.7	-	-	-
c1ccc(CN2CCC3(CCCc4ccccc43)CC2)cc1	-49	-	-	-	-	-
CN(C(=O)c1cc2n(n1)C(C(F)(F)F)CC(c1ccco1)N2)c1ccccc1 (configuration not stated)	-50	-	-	-	-	-
CC(=O)N1N=C(c2ccc(C)cc2)OC1c1ccc(Br)cc1 (configuration not stated)	-30	-	-	-	-	-
COC(=O)c1cc(S(=O)(=O)Nc2nn(C)c3cccc(F)c23)oc1C	-40	-	-	-	-	-
COCCNC(=O)CSCc1c(F)cccc1Cl	-44	-	-	-	-	-
CCOc1ccc2nc(NC3=NC(C)(C)C=C(C)N3)nc(C)c2c1	-	-	32	-	-	-
Cc1[nH]c2ccccc2c1C(=O)C(=O)N1CCN(c2ccccc2Cl)CC1	-	-	-	-	-	-
COc1cc(NC(=O)CSc2nc3[nH]ncc3c(=O)n2-c2ccccc2C)cc(OC)c1OC	-	-	-	-	-	-
Cc1c(C2(O)CCCCC2)[nH]c2cc(C(F)(F)F)ccc12	.	.	.	.	-	.
CN(C)c1ccc(/C=C2\SC(=O)N(CCc3nnc(N)s3)C2=O)cc1	-	62	-	-	-	-
COc1ccc(S(=O)(=O)N2CCC(c3nc4ccccc4[nH]3)CC2)cc1	-	-	39	-	-	-
O=C(Cc1csc(NC(=O)Nc2cccc(Cl)c2)n1)NCc1ccccn1	-31	-	-	-	-	-
CCCCOc1ccc(NC(=O)CSc2ccc(C(=O)O)cn2)cc1	-	-	-	-	-	-
CSc1nncc(/C(C)=N\Nc2ccccc2)n1	-36.7	-	-	-	-	-
CCN1CCN(c2ccc(NC(=O)COc3ccccc3Cl)cc2)CC1	-42	-	-	-	-	-
O=C(NCCSCc1c(F)cccc1Cl)c1ccco1	-33	-	-	-	-	-
O=C(NCCc1c[nH]c2ccccc12)c1ccc([N+](=O)[O-])cc1	-49	-	-	-	-	-
NC(=O)c1ccsc1NC(=O)CN1C(=O)NC2(CCCCC2)C1=O	-	-	-	-	-	-
COc1ccc(C(CC(=O)O)NC(=O)C2CCCCC2)cc1 (configuration not stated)	-	-	39.4	-	-	-
CCC(Sc1nc2cc3c(cc2c(=O)n1CCCCCC(=O)NCc1ccc2c(c1)OCO2)OCO3)C(=O)NCCCOC (configuration not stated)	-	-	-	-	-	-
